Here are results for 15 molecules from PubChem BioAssay AID2796 (The Scripps Research Institute Molecular Screening Center, 2010).

Hit rate of the full screen: of about 320,000 compounds, about 8,000 (2.5%) were called active. The full list was thinned out, with actives kept by preference. A number with no mark means an inactive call. Rule as the data show it: active = activation above about 47%; inactive = the rest.

In the assay the target is Aryl hydrocarbon receptor (Homo sapiens) (UniProt P35869). Put plainly: AHR activators, primary screen, cell-based, luminescence, luciferase reporter, human (AID 2796).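 Also: 0% = vehicle wells and 100% = reference agonist.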 The following applies: AHR-responsive luciferase reporter cells, at 5 µM, hits give high values.
Sequence of Aryl hydrocarbon receptor (Homo sapiens) (P35869 whole entry, looked up): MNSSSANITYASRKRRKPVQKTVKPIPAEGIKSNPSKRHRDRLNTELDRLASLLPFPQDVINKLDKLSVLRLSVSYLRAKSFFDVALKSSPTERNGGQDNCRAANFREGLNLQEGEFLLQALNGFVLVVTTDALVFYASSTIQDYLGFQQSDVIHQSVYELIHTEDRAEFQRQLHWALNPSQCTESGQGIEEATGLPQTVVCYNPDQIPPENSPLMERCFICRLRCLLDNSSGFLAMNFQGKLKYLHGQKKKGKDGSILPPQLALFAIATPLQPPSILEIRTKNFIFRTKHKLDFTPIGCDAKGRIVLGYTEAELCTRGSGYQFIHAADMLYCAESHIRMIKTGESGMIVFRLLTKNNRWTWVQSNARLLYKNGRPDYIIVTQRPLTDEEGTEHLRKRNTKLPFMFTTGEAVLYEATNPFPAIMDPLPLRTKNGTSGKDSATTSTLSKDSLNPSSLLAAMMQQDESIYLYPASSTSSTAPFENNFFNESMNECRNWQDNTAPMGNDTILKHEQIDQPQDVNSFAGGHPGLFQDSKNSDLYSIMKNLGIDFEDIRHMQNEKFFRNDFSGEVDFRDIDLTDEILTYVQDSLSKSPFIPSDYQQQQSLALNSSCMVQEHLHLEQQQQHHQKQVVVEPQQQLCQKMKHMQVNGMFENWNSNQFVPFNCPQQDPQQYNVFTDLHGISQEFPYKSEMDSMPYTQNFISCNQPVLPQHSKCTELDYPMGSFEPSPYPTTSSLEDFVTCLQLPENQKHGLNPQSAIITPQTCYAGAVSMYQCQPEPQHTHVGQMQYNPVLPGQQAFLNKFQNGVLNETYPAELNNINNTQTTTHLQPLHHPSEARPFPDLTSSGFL
With `N[C@@H](Cc1c[nH]c2ccccc12)c1nnc(SCc2c(F)cccc2Cl)o1`, the activation was 60.4% (active).
Regarding `COC1=CC=C2[C@H]3Cc4ccc(OC)c5c4[C@@]2(CCN3C)C1O5` (stereo not given in full), the activation was -1.46%.
As for `CN(C)CCN(CC1CCCN(Cc2ccccc2F)C1)C(=O)Cc1ccc(F)c(F)c1` (stereo not given), the activation is -0.87%.
Turning to `O=C(NC(c1ccc(Cl)cc1)P(=O)(Oc1ccccc1)Oc1ccccc1)OCc1ccccc1` (stereo not given), the activation was 1.2%.
With `c1ccc(CCN2CCC3(CC2)OCCO3)cc1` the figure was -0.2%; with `COc1ccc2c(c1O)-c1cccc3c1[C@@H](C2)N(C)CC3`, 64.4% (active); with `CC1(C)C(c2ccccc2)=NC(c2cccnc2)=[N+]1[O-]`, 1.07%.
The same measure for `CCOC(=O)C1=C(C)OC(N)=C(C(=O)OC)C12C(=O)Nc1ccc(Br)cc12` (stereo not given): 57% (active); for `COc1c(O)ccc2c1-c1c3c(cc4c1C(C2)N(C)CC4)OCO3` (stereo not given): 4.84%; for `CCOC(=O)CC1=C(C(=O)OCC)C2(C(=O)N1)C(C(=O)OC)=C(N)Oc1ccccc12` (stereo not given): 10%.
With `Nc1ccc(C(=O)N/N=C2/CN3CCC2CC3)cc1` the figure was 3.27%.
As for `CCOC(=O)C(O)(c1ccc(N=Cc2ccccc2O)c(C)c1)C(F)(F)F` (stereo not given), the activation is -2.72%.
On to `COC(=O)CN1C(=O)C2(C(C(=O)OC)=C(N)Oc3ccccc32)C2=C1CC(C)(C)CC2=O` (stereo not given), for which the activation was 2.04%.
With `COc1ccc(NC(=O)c2cn(CCC#N)nc2-c2ccc([N+](=O)[O-])cc2)cc1`, the activation is 0%.
Consider `COc1cc2nc(N3CCN(C(=O)[C@@H]4CCCO4)CC3)nc(N)c2cc1OC`, for which the activation was 5.62%.
